Bioassay records as filed in PubChem BioAssay.
Only some compounds are listed: those with a hit (about 9.2% of all), similar ones and a draw of the others.
ELG1 repair inh: ELG1-dependent DNA repair inhibition | hit rate 2.3% among 330,000 | Potency, µM (top dose mostly 46.1 µM), for inactives: at the top dose activity change, negative = inhibition, usual class: inhibitors | HEK293T ELG1-luciferase reporter, luminescence, 16 h; DNA damage induced by 5-fluorouridine; note: % is set by controls: 0 for no effect and ±100 for the full control effect; nearly all actives have a fitted effect of over 55% in size
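Quantitative HTS, concentration-response format. 2,000 cells/well co-treated with 5-fluorouridine and compound, 16 hr in 5% CO2 at 37 °C; ONE-Glo luminescence read after 30 min.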
Rab9 prom act: activators of Rab9 promoter. hit rate 2.8% among 320,000. Huh7 Rab9 promoter-luciferase reporter, luminescence, 24 h. Potency, µM (doses to about 9.22 µM), for inactives: at the highest dose activation, negative = inhibition, usual class: activators; note: % of control where 0% means no effect; nearly all actives have a fitted effect of over 60% in size
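Quantitative HTS format; Huh7 Rab9-luciferase reporter cells (1500/well) receive compound 2 h post-plating, incubate 24 h at 37 °C, then get luciferase reagent for 10 min before luminescence reading.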
FLuc modulator: counter-screen for miR-21 project: firefly luciferase inhibitors or activators; purified FLuc, Km substrates, luminescence inhibition; P08659; hit rate 6.9% among 360,000; Potency, µM (top dose mostly 57.5 µM), inactives show at the highest dose activity change, negative = inhibition, most hits filed as inhibitors; AID 588342;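 note: plate controls were vehicle for no effect and reference inhibitor for full effect; nearly all actives have a fitted effect of over 55% in size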
Target sequence (P08659 whole entry, looked up): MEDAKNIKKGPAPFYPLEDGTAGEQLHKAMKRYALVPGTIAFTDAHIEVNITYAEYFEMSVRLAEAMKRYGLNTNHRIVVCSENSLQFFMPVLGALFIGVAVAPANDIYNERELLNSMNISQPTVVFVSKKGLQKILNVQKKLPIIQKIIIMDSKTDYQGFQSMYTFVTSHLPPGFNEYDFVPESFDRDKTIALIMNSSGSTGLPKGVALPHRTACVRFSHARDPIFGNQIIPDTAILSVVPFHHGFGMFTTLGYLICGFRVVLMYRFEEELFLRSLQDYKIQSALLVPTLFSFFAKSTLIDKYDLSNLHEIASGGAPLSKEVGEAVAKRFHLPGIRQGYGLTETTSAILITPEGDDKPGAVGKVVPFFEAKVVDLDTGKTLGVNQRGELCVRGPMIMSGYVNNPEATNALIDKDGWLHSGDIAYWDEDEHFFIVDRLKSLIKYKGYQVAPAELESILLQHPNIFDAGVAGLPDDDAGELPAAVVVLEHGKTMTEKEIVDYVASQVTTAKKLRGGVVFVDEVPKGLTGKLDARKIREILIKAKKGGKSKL
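Purified P. pyralis luciferase, 10 nM final, with Km-level 10 uM D-luciferin and 10 uM ATP in 50 mM Tris acetate pH 7.5, 10 mM Mg acetate, 0.01% Tween-20, 0.05% BSA; 6-point qHTS titration about 60 µM downward; luminescence read.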
ELG1 genotoxic: induces genotoxicity in HEK293T cells with luciferase-tagged ELG1 | AID 504466 | HEK293T ELG1-luciferase reporter, luminescence, 16 h | hit rate 1.3% among 330,000 | Potency, µM (series often up to 46 µM), for inactives: at the highest dose activity change, positive = activation, hits mostly activators; note: % of control where 0% means no effect; nearly all actives have a fitted effect of over 60% in size
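Screening used a luciferase reporter fused to human ELG1 in HEK293T cells. Luminescence was read on a CCD plate imager after 16 hr exposure and 30 min ONE-Glo incubation.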
SMN2 splice up: enhancers of SMN2 splice variant expression; HEK293 SMN2-luciferase splicing reporter, luminescence, 30-36 h; Potency, µM (series often up to 46.1 µM), without a hit: top-dose activity change, positive = activation, most hits filed as activators; hit rate 2.8% among 210,000; AID 1458; note: % of control where 0% means no effect; nearly all actives have a fitted effect of over 55% in size
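HEK293 cells carry an SMN2 […]–luciferase reporter in which exon 7 inclusion puts luciferase in frame. Cells were plated 10-12 h before compound addition, then incubated 30-36 h at 37C. ONE-Glo luminescence was read; sodium butyrate at 4.5 mM final served as control.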
NPC1 promoter act: NPC1 promoter activation | Potency, µM (highest dose often 9.22 µM), for inactives: at the highest dose activation, actives largely listed as activators | Huh7 NPC1 promoter luciferase reporter, 24 h | hit rate 2.4% among 320,000; note: % of control where 0% means no effect; nearly all actives have a fitted effect of over 60% in size
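Readout is luciferase luminescence, reflecting NPC1 promoter activation in stably transfected Huh7 cells after 24 h compound exposure at 37 °C in reduced-serum medium with 10% FBS.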
Active calls of the source: *; ? = inconclusive; . = no result shown; [ ] = remark or other dose. Calls come from the whole dose curve; as a rule, active = well fitted curve in the direction sought with a large enough effect; inconclusive = small, poorly fitted or top-dose-only effect, or another doubt; inactive = no such curve, though single readings can be large; an effect the other way counts as inactive or inconclusive. Potency is the fitted concentration of half-maximal effect.

SMILES	ELG1 repair inh	Rab9 prom act	FLuc modulator	ELG1 genotoxic	SMN2 splice up	NPC1 promoter act
CCN(C(=O)COC(=O)CSc1ccccc1)c1c(N)n(Cc2ccccc2)c(=O)[nH]c1=O	2%	2%	6%	1%	.	-4%
CCCNC(=O)NNC(=O)c1cc(-c2ccc3c(c2)OCO3)nc2ccccc12	14%	-7%	13µM*	0%	.	1%
CCOc1ccc(N2C(=O)CC(SCCN)C2=O)cc1 (configuration not stated)	?	2.2µM*	17µM*	?	11µM*	1.4µM*
CCCCC(CC)C(=O)Nc1ncc([N+](=O)[O-])s1 (configuration not stated)	18%	2%	0%	-1%	.	-4%
CCC(C)(C)C1CCc2[nH]nc(C(=O)N/N=C(\C)c3ccco3)c2C1 (configuration not stated)	?	1.1µM*	2.4µM*	?	.	3.2µM*
COc1ccc(N(Cc2cc(=O)[nH]c3ccccc23)C(=O)C(C)C)cc1	-12%	-3%	-2%	-2%	.	1%
COc1cccc(Cn2c(=O)n(-c3ccccc3C)c(=O)c3c2c2cc(C)ccc2n3C)c1	.	.	-2%	.	.	.
N/C(=N\OC(=O)c1ccccc1Cl)c1ccccn1	?	0.63µM*	0.15µM*	0.52µM*	?	0.35µM*
COc1ccc(C(=O)Nc2cccc(-c3nnc(-c4ccco4)o3)c2)cc1	21µM*	8%	19µM*	-9%	-12%	19%
CCOc1ccc(NC(=O)CCC(=O)Nc2nnc(CC)s2)cc1	0%	-1%	-1%	16%	.	19%
C=C1C[C@@]23CC4C5[C@@]6(C)C[C@H](O)C[C@@]57C2[C@H](O)[C@@H]1[C@H](O)[C@H]3[C@H]7N4C6	.	.	.	.	8%	.
COc1cccc(NC(=O)c2nc(SC)ncc2Cl)c1	1%	1%	3%	-4%	.	4%
CNc1ncnc2c1ncn2[C@@H]1O[C@H](CO)[C@@H](O)[C@H]1O	?	-1%[46.1 µM]	-2%	16µM*	5%	-2%[46.1 µM]
Cc1ccc(C(=O)O/N=C2\CCCc3ccccc32)cc1	0%	0%	0.17µM*	0%	-1%	15%
COC(CNC(=O)Cn1nc(Cc2ccncc2)c2ccccc2c1=O)OC	2%	-2%	3%	4%	.	-5%
Fc1ccc(Nc2nc(N3CCOCC3)nc(N3CCOCC3)n2)cc1Cl	?	-3%	0%	11%	.	-7%
O=C1/C(=C\c2cccnc2)Sc2ccccc21	?	2%	6.7µM*	?	13%	0%
CCS(=O)(=O)c1ccc2oc(Nc3ccccc3C)nc2c1	?	3.5µM*	13µM*	?	?	3.5µM*
CCCC(=O)N(c1ccc2oc3c(c2c1)CCCC3)S(=O)(=O)c1ccc(CC)cc1	.	.	-8%	.	-7%	.
CCN(CC)CCn1c2c(c(SCC(=O)Nc3cc(OC)cc(OC)c3)nc1=O)CCC2	-13%	-5%	1%	1%	.	4%
Cc1ccc(S(=O)(=O)NCC(=O)OCC(=O)c2cc(C)n(-c3ccccc3)c2C)cc1	?	0%	15µM*	3%	?	-1%
CCOc1ccccc1CNC(=O)Cn1ccc2cc(S(=O)(=O)N3CCC(C)CC3)ccc21	-11%	-2%	-1%	-3%[9.26 µM]	.	-5%
COc1ccc(/C=C2\SC(=S)N(CCCC(=O)Nc3cccc(C(=O)O)c3)C2=O)cc1OC	?	-1%	3%	-20%	.	-6%
COc1cc2c(cc1OC)/C(=C/c1ccc(Cl)cc1)C(=O)OC2	-12%	-5%	4%	3%	-17%	-5%
CCOc1ccccc1/C=N/NC(=O)c1ccc(Cn2cc([N+](=O)[O-])cn2)o1	1%	-5%	6%	1%	6%	-2%
SMILES	ELG1 repair inh	Rab9 prom act	FLuc modulator	ELG1 genotoxic	SMN2 splice up	NPC1 promoter act
O=C(/C=C/c1cccs1)c1ccc(NC(=O)c2cccc(Br)c2)cc1	?	18%	-13%	2%	?	20%
Cc1cc(/C=C2\NC(=S)NC2=O)c(C)n1-c1cccnc1	?	?	9.5µM*	10%	.	21%
COc1ccccc1-c1cc(C(=O)N/N=C/C=C/c2ccccc2[N+](=O)[O-])c2ccccc2n1	16µM*	-3%	0%	-10%	-18%	0%
COc1cccc(NC(=O)Nc2ccc3c(c2)OCO3)c1	?	1.4µM*	7.6µM*	?	.	2µM*
CC(C)(C)OC(=O)N1CCC(c2c(C(=O)NCc3ccco3)cnn2-c2ccccc2Cl)CC1	.	.	5%	.	.	.
O=C(O)c1ccc(/C=N/NC(=O)C(O)(c2ccccc2)c2ccccc2)cc1	11%	0%	5%	2%	.	-4%
COc1cc(-c2nc3ccc(N4CCN(C)CC4)cc3[nH]2)cc(OC)c1OC	?	-5%	13µM*	7.3µM*	16µM*	0%
COc1ccc2c(c1)NC(=O)CC(c1ccccc1)=N2	?	26%	?	16µM*	-2%	?
COc1ccccc1C(=O)Nc1nsc(-c2ccccc2)n1	?	1.6µM*	4.3µM*	?	.	?
COc1ccc2[nH]cc(C=O)c2c1	15%	-4%	-2%	-2%	-14%	8%
CCn1c(=O)c2cc(C(=O)N3CCN(C)CC3)sc2c2ccccc21	?	-2%	1%	-5%	-1%	-1%
CCOC(=O)c1c(C)[nH]c(C(=O)OCC(=O)NCc2ccccc2)c1C	0%	.	.	0%	.	.
CCc1nnc(NC(=O)CSc2nnnn2C)s1	?	2%	0%	-3%	14%	-2%
O=C(Nc1ccc2c(c1)OCCO2)NC12CC3CC(CC(C3)C1)C2	?	1.3µM*	6µM*	?	22µM*	2.5µM*
Cc1cccnc1NC(=O)C(C)Oc1ccccc1 (configuration not stated)	0%	-1%	7%	0%	6%	-2%
Cc1ccc(O)c(Nc2c3ccccc3nc3ccccc23)c1	8.2µM*	0%	?	-9%	.	-2%
O=C(N/N=C/c1ccc(O)cc1O)C(=O)N/N=C/c1ccc(O)cc1O	-11%	-5%	0%	2%	.	3%
CCOC(=O)c1cn2nc(Oc3ccc(C)cc3)ccc2n1	?	?	?	?	.	10%
COc1cc(/C=N/N(C)C)cc(Br)c1O	9%	-7%	-1%	-2%	.	-4%
COc1ccc(-c2cc(-c3cc(F)ccc3O)[nH]n2)cc1OC	?	4µM*	8.5µM*	?	?	3.2µM*
COc1ccc(NS(=O)(=O)c2ccc3nc(COc4ccc5ccccc5c4)[nH]c3c2)cc1	23µM*	2%	-7%	-6%	.	0%
